Giardia FBPA inh – blocks Giardia fructose-bisphosphate aldolase activity; hit rate 0.71% among 290,000; Potency, µM (series often up to 59.6 µM), for inactives: at the top dose activity, negative = inhibition, usual class: inhibitors; AID 2451; purified Giardia FBPA; note: nearly all actives have a fitted effect of over 55% in size
Target sequence (A8B2U2 whole entry, looked up): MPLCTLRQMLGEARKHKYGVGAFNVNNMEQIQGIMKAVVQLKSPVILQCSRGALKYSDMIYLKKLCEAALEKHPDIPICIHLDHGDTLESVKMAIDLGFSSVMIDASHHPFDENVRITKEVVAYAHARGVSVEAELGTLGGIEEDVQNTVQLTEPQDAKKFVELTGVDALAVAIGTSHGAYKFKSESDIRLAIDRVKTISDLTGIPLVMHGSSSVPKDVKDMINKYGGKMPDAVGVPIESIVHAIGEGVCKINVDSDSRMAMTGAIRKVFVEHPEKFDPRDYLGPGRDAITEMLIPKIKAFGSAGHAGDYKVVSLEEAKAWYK
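Giardia FBPA (40 nM reagent) was preincubated 10 min at RT with compound (up to 57.5 uM final), then substrate plus GAPDH/TPI/NAD/arsenate coupling system with diaphorase/resazurin was added; resorufin fluorescence (525/598 nm) was read after 20 min.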
AmpC inh no detg – AmpC beta-lactamase inhibition without detergent | P00811 | AmpC nitrocefin hydrolysis, absorbance 480 nm, 0.0001% Triton | Potency, µM (highest dose often 57.1 µM), inactives show at the top dose activity change, negative = inhibition, most hits filed as inhibitors | hit rate 0.52% among 330,000 | AID 485341;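 note: plate controls were no compound for no effect and no enzyme for full effect; nearly all actives have a fitted effect of over 20% in size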
Target sequence (P00811 whole entry, looked up): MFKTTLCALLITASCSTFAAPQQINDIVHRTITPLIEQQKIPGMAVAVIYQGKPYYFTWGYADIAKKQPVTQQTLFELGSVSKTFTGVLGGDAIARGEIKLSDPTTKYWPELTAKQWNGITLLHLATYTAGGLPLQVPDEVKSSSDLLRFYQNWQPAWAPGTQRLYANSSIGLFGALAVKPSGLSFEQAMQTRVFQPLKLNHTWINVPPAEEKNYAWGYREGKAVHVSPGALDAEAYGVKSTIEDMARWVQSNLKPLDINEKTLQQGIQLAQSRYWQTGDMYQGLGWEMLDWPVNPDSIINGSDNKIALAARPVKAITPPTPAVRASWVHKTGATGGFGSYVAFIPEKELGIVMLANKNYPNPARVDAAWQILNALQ
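AmpC (5.3 nM in the dispensed reagent) in 20 mM phosphate pH 7.0 with 0.01% (detergent screen) or 0.0001% Triton X-100 was preincubated with compounds for 15 min at room temperature. Nitrocefin was then added from an 800 uM solution, and hydrolysis was followed at 480 nm.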
Sm TGR inh – S. mansoni TGR enzyme inhibition; purified TGR, DTNB reduction, TNB absorbance 405 nm; hit rate 3% among 360,000; AID 485364; Potency, µM (doses to about 114 µM), for the others: top-dose activity change, negative = inhibition, usual class: inhibitors; note: nearly all actives have a fitted effect of over 60% in size
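TGR 20 nM + NADPH 100 uM (dispensed conc.), cpd preinc 15 min RT; start with NADPH (500 uM addition) then DTNB (15 mM addition). Kinetic TNB absorbance, 405 nm filter. Four-parameter Hill fit across titration.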
AmpC inh detg – inhibitors of E. coli AmpC beta-lactamase with detergent; AmpC hydrolysis of nitrocefin, absorbance 480 nm, 0.01% Triton; hit rate 0.041% among 370,000; P00811; Potency, µM (top dose mostly 114 µM), for the others: at the highest dose activity change, negative = inhibition, usual class: inhibitors;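 note: 0% = no-compound wells and -100% = no-enzyme wells; nearly all actives have a fitted effect of over 25% in size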
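AmpC (5.3 nM in the dispensed reagent) in 20 mM phosphate pH 7.0 with 0.01% (detergent screen) or 0.0001% Triton X-100 was preincubated with compounds for 15 min at room temperature. Nitrocefin was then added from an 800 uM solution, and hydrolysis was followed at 480 nm.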
Numbers without * were called inactive; [ ] = dose if it differs, or a comment. An excerpt weighted towards active compounds, which were near 3.6% of everything screened. Calls come from the whole dose curve; as a rule, active = well fitted curve in the direction sought with a large enough effect; inconclusive = small, poorly fitted or top-dose-only effect, or another doubt; inactive = no such curve, though single readings can be large; an effect the other way counts as inactive or inconclusive. Unless noted, % is set by controls: 0 for no effect and ±100 for the full control effect; potency is the fitted concentration of half-maximal effect.

Screening COc1cccc(CN2CCNC(=O)C2CC(=O)N(C)C2CCCCC2)c1 (configuration not stated) returned Giardia FBPA inh -21.8%, AmpC inh no detg 80.9%, Sm TGR inh 44.7µM* and AmpC inh detg -3.2%.
`O=C(O)CCC(=O)Nc1ccccc1C(=O)N1CCN(c2ccc(Cl)cc2)CC1` gave Giardia FBPA inh 3.2%, AmpC inh no detg -12.0% and AmpC inh detg -6.6%.
`CC(=O)C1=C(O)C(=O)N(CCCN2CCOCC2)C1c1ccccc1[N+](=O)[O-]` (configuration not stated) gave Giardia FBPA inh inconclusive, AmpC inh no detg -22.1%, Sm TGR inh 44.7µM* and AmpC inh detg -5.8%.
O=C(c1ccc(CS(=O)c2ccccc2Cl)o1)N1CCN(c2ccccc2)CC1 (configuration not stated) was read as AmpC inh no detg 106.5%, Sm TGR inh -24.7% and AmpC inh detg 5.1%.
`Cc1ccc2c(=O)cc(C(=O)Nc3sc4c(c3C(=O)NCc3ccccc3)CCCC4)oc2c1C` gave Sm TGR inh 8.4% and AmpC inh detg 17.5%.
For Cc1cc(C)cc(C(=O)N2CCN(c3ccccn3)CC2)c1 the results were Giardia FBPA inh 12.9%, AmpC inh no detg 5.9%, Sm TGR inh 5.2% and AmpC inh detg 6.8%.
CCc1ccc(NC(=O)C(C)n2nnc3sc(-c4ccccc4)cc3c2=O)cc1 (configuration not stated) was read as Sm TGR inh 2.8% and AmpC inh detg -8.8%.
`O=C(NCc1ccco1)c1cccc(S(=O)(=O)N2CCOCC2)c1` gave Giardia FBPA inh 0.4%, AmpC inh no detg -11.2%, Sm TGR inh inconclusive and AmpC inh detg -6.1%.
Cc1ccc(/C=C2/NC(=O)N(c3ccccc3)C2=O)o1 was read as Giardia FBPA inh -29.8%, AmpC inh no detg -25.6%, Sm TGR inh 31.6µM* and AmpC inh detg -2.0%.
CC(C)N(Cc1c(O)ccc2c(=O)c(-c3ccc(Cl)cc3)coc12)C(C)C was read as Giardia FBPA inh inconclusive, AmpC inh no detg -58.4%, Sm TGR inh 39.8µM* and AmpC inh detg -16.8%.
Screening CCOC(=O)c1ccc(CC(=O)c2oc3cc(O)ccc3c2C)o1 returned Giardia FBPA inh -1.0%, AmpC inh no detg -45.6%, Sm TGR inh 28.2µM* and AmpC inh detg inconclusive.
Screening CC(=O)C1=C(C)NC(=O)NC1c1ccc(Cl)cc1 (configuration not stated) returned Giardia FBPA inh 9.6%, AmpC inh no detg -7.2%, Sm TGR inh 6.5% and AmpC inh detg -9.9%.
For CC(=O)C1=C(C)OC(N)=C(C#N)C1c1cccc([N+](=O)[O-])c1 (configuration not stated) the results were Giardia FBPA inh inconclusive, AmpC inh no detg -35.9%, Sm TGR inh 14.1µM* and AmpC inh detg -9.9%.
Screening Cc1cccc(N(CC(=O)NCCSCc2ccco2)S(=O)(=O)c2ccccc2)c1 returned Giardia FBPA inh 0.1%, AmpC inh no detg -1.2%, Sm TGR inh 31.6µM* and AmpC inh detg 6.5%.
For CN1C(=S)N(c2ccccc2)C(=O)/C1=C/c1ccco1 the results were Giardia FBPA inh -17.3%, AmpC inh no detg -16.0%, Sm TGR inh inconclusive and AmpC inh detg -5.8%.
`Cc1ccc(NNC2CC(=O)N(c3cccc(Cl)c3)C2=O)cc1` (configuration not stated) gave Giardia FBPA inh -12.9%, AmpC inh no detg -53.0%, Sm TGR inh 44.7µM* and AmpC inh detg -3.1%.
For CCOC(=O)COc1ccccc1/C=C\[N+](=O)[O-] the results were Giardia FBPA inh -9.6%, AmpC inh no detg -9.3%, Sm TGR inh 11.2µM* and AmpC inh detg inconclusive.
`COc1ccccc1-n1nnnc1SCC(=O)Nc1ccccc1` gave Giardia FBPA inh 16.5%, AmpC inh no detg -50.3%, Sm TGR inh -11.0% and AmpC inh detg 1.2%.
For O=C(CSc1nc(-c2ccncc2)nn1CC(=O)N1CCCCC1)NC1CCCC1 the results were Giardia FBPA inh -0.1%, AmpC inh no detg -2.9%, Sm TGR inh 39.8µM* and AmpC inh detg -12.9%.
Cc1cnc(NC(=O)CC2OC(=O)c3ccccc32)s1 (configuration not stated) was read as AmpC inh no detg -19.2%, Sm TGR inh -2.3% and AmpC inh detg -17.6%.
CCN(CC)C1CC(=O)N(c2cccc(Cl)c2)C1=O (configuration not stated) was read as Giardia FBPA inh 12.1%, AmpC inh no detg -19.4%, Sm TGR inh 3.98µM* and AmpC inh detg -7.8%.
`COc1ccccc1Cc1nc2ccccc2nc1SCC(=O)Nc1cccc(Cl)c1C` gave Sm TGR inh 0.3% and AmpC inh detg 6.9%.
COc1ccc(-c2c3c(cc4ncn(Cc5ccccc5)c24)COC3=O)cc1 was read as AmpC inh no detg -18.0%, Sm TGR inh 31.6µM* and AmpC inh detg 4.4%.
COc1ccc(-c2csc3ncn(Cc4ccccc4)c(=O)c23)cc1 was read as Giardia FBPA inh -7.2%, AmpC inh no detg -18.8%, Sm TGR inh 20.2% and AmpC inh detg 16.6%.
`CC(C)(C)C(=O)NC(NC(=S)Nc1sc2c(c1C#N)CCCC2)C(Cl)(Cl)Cl` (configuration not stated) gave AmpC inh no detg 1.12µM*, Sm TGR inh 5.4% and AmpC inh detg -7.1%.
`CC1(C)Cc2c(C#N)c(NCCN3CCOCC3)nc(-c3ccco3)c2CO1` gave Giardia FBPA inh -6.4%, AmpC inh no detg 129.0%, Sm TGR inh 35.5µM* and AmpC inh detg inconclusive.
Nc1c(Cl)c(Cl)nc(C(=O)OCC(=O)NC2CCCCC2)c1Cl was read as AmpC inh no detg -24.3%, Sm TGR inh -20.3% and AmpC inh detg -1.5%.
For O=C1CN(C(=O)Cn2ncc(Cl)c(Cl)c2=O)c2ccccc2N1 the results were Giardia FBPA inh -4.3%, AmpC inh no detg -13.5%, Sm TGR inh 25.1µM* and AmpC inh detg 5.5%.
For Nc1sccc1C(=O)c1ccc(Cl)cc1 the results were Giardia FBPA inh -16.5%, AmpC inh no detg -56.4%, Sm TGR inh -13.0% and AmpC inh detg 1.3%.
Screening CCOC(=O)C1CCN(Cc2cc(Cl)c3ccccc3c2O)CC1 returned Giardia FBPA inh inconclusive, AmpC inh no detg -7.4%, Sm TGR inh 4.47µM* and AmpC inh detg -12.5%.
Cc1ccc(CNC(=O)CN(C(=O)C2(C)CC(=O)N=C3C=CC=CN32)c2ccccc2F)cc1 (configuration not stated) was read as Giardia FBPA inh -6.7%, AmpC inh no detg -10.4%, Sm TGR inh -1.0% and AmpC inh detg 1.9%.
Screening CSc1nnc([C@@H]2CCCN2C(=O)OC(C)(C)C)o1 returned Giardia FBPA inh 6.8%, AmpC inh no detg 12.2%, Sm TGR inh 2.6% and AmpC inh detg 1.7%.
For O=c1oc2ccccc2c(O)c1Cc1c(O)c2ccccc2oc1=O the results were Giardia FBPA inh -0.2%.
COc1ccc(-c2cc3ccc(OC)cc3cn2)cc1 was read as AmpC inh no detg -26.9%, Sm TGR inh 15.8µM* and AmpC inh detg 1.9%.
Screening CCOC(=O)c1oc2cc(O)ccc2c(=O)c1-c1csc(C)n1 returned Giardia FBPA inh 10.4%, AmpC inh no detg -11.2%, Sm TGR inh 3.6% and AmpC inh detg -10.3%.

Screening results (PubChem BioAssay)
